High-throughput results deposited in PubChem BioAssay by The Scripps Research Institute Molecular Screening Center.
SRC1 TRFRET art – TR-FRET detection interference compounds, primary screen, artefact control for PPARgamma SRC-1 recruitment agonists, biochemical, TR-FRET emission ratio; TR-FRET detection artefact counter-screen; hits give high values; TR-FRET ratio at 8 µM; 99,000 compounds, 0.34% hits; in the data active means TR-FRET ratio above about 2300
PPARg SRC2 recr – agonists of PPARg-SRC-2 recruitment, primary screen, biochemical, HTS | Peroxisome proliferator-activated receptor gamma (Homo sapiens), P37231 | PPARgamma LBD-SRC-2 recruitment | activation, % at 8 µM | 200,000 compounds, 0.34% hits | AID 1032, 2008; in the data active means activation above about 22%;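 further: 0% = vehicle and 100% = reference agonist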
SRC2 TRFRET art – TR-FRET signal artefacts, primary screen, artefact control for PPARgamma SRC-2 agonist project, biochemical | AID 1049, 2008 | 200,000 compounds, 0.4% hits | TR-FRET artefact counter-screen; hits give high values | TR-FRET ratio at 8 µM
SRC3 TRFRET art – TR-FRET detection interference compounds, artefact control for PPARgamma SRC-3 recruitment agonists, biochemical, TR-FRET ratio; TR-FRET artefact counter-screen, PPARgamma/SRC-3 format; hits give high values; TR-FRET ratio at 8 µM; AID 1048, 2008; 99,000 compounds, 0.39% hits
PPARg SRC-3 ag – PPARgamma agonists recruiting SRC-3 coactivator, primary screen, biochemical; AID 731, 2007; 200,000 compounds, 0.26% hits; activation, % at 8 µM; Peroxisome proliferator-activated receptor gamma (Homo sapiens), P37231; biochemical PPARgamma/SRC-3 coactivator recruitment assay; in the data active means activation above about 23%;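 further: 0% = DMSO and 100% = reference agonist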
PPARg SRC-1 ag – PPARgamma agonists recruiting SRC-1 coactivator, primary screen, biochemical; AID 631, 2007; activation, % at 8 µM; Peroxisome proliferator-activated receptor gamma (Homo sapiens), P37231; 200,000 compounds, 0.41% hits; PPARgamma-SRC-1 coactivator recruitment biochemical assay; in the data active means activation above about 19%;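 further: 0% = DMSO and 100% = reference agonist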
PPARg SRC2 ag – agonists of PPARgamma SRC-2 coactivator recruitment, confirmation, biochemical, HTS; shares compounds with PPARg SRC-3 ag; biochemical SRC-2 recruitment by PPARgamma; activation, % at 8 µM; 790 compounds, 52% hits; in the data active means activation above about 22%;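 further: 0% = vehicle alone and 100% = reference agonist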
PPARg SRC1 ag – PPARgamma agonists recruiting SRC-1 coactivator, confirmation, biochemical | PPARgamma–SRC-1 coactivator recruitment biochemical assay | 790 compounds, 43% hits | AID 1300, 2008 | activation, % at 8 µM | shares compounds with PPARg SRC-3 ag; in the data active means activation above about 20%;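 further: 0% = vehicle wells and 100% = reference agonist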
PPARg SRC3 conf – PPARgamma-driven SRC-3 coactivator recruitment agonists, confirmation, biochemical | shares compounds with PPARg SRC-3 ag | biochemical PPARgamma-SRC-3 coactivator recruitment, agonist mode | activation, % at 8 µM | 790 compounds, 29% hits; in the data active means activation above about 24%;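 further: 0% = vehicle wells and 100% = reference agonist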
* = called active by the depositor; x = not tested or not shown. This is a sample that favours compounds with a hit; in the whole collection about 0.9% have one here. Unless noted, no stated cut-off is given here; in the data, active means TR-FRET ratio above about 2000; inactive means the rest.

SMILES	SRC1 TRFRET art	PPARg SRC2 recr	SRC2 TRFRET art	SRC3 TRFRET art	PPARg SRC-3 ag	PPARg SRC-1 ag	PPARg SRC2 ag	PPARg SRC1 ag	PPARg SRC3 conf
CCCCNC(=O)CSc1cc(=O)n(C)c2ccccc12	x	41*	2320*	x	43*	33*	31*	20*	21
CCN(CC)c1ccc(NC(=O)/C=C/c2cc(Br)ccc2OC)cc1	x	17	1525	x	13	24*	1	4	3
COC(=O)c1ccc2c(=O)n(Cc3ccco3)c(SCC(=O)Nc3ccc(C)c(Cl)c3)nc2c1	x	10	1665	x	-11	16	x	x	x
C#CCn1c(=NC(=O)c2ccc(Br)s2)sc2cc(NC(C)=O)ccc21	1868	3	1669	1650	7	4	x	x	x
O=C(Nc1ccc2c(c1)OCCO2)c1cc2sccc2n1Cc1ccc(F)cc1	x	14	1828	x	12	7	x	x	x
CN(C)c1ccc(NC(=O)Nc2ccc3snnc3c2)cc1	x	21	1850	x	36*	23*	4	1	3
Fc1cccc(Cc2noc(CN3CCC(c4ccncc4)CC3)n2)c1	1846	-3	1440	1508	1	2	x	x	x
COc1ccc(N)c2c1C(=O)c1ccccc1C2=O	2519*	34*	1893	2262*	27*	23*	25*	23*	20
COC(=O)c1sccc1NC(=O)Nc1ccc(Cl)c(Cl)c1	x	23*	1921	x	14	19*	8	2	4
Cc1nnc(SCC(=O)c2ccc(C(C)C)cc2)s1	1916	1	1715	1558	0	6	x	x	x
CN(C)c1ccc(CN(C(=O)COc2ccc(Br)cc2)C2CCS(=O)(=O)C2)cc1 (stereo unspecified)	x	1	1438	x	-8	13	x	x	x
COC(=O)c1nnn(-c2ccccc2)c1N	x	1	1453	x	1	-1	x	x	x
Cc1cc2cc(CNC(=O)c3ccc(S(=O)(=O)N4CCCCC4)cc3)ccc2n1C	x	74*	4697*	x	111*	83*	173*	143*	102*
CCOC(=O)c1sc(NC(=O)c2ccco2)nc1-c1ccccc1	x	4	1718	x	32*	26*	32*	20	17
S=c1nc(-c2cc(Cl)ccc2Cl)[nH][nH]1	2654*	27*	2272*	2092*	15	20	24*	19	17
CCN(CC)c1ccc(C(=O)OCC(=O)Nc2sccc2C#N)cc1	1756	-7	1409	1576	1	-3	x	x	x
O=C(Nn1c(O)c(C=C2N=c3ccccc3=N2)sc1=S)c1cccc(Cl)c1	x	15	1764	x	27*	15	23*	15	10
CCOc1cccc(NC(=O)C2CC(=O)N(c3ccc(F)cc3)C2)c1 (stereo unspecified)	1793	5	1456	1698	1	0	x	x	x
COC(=O)c1cn(Cc2ccccn2)c(=O)c2ccccc12	1634	-5	1444	1607	6	2	x	x	x
O=C(CSc1nnc(COc2cccc3cccnc23)o1)N1CCc2ccccc21	x	0	1448	x	14	20*	5	3	7
O=C(C1=C(O)C(=O)N(Cc2ccco2)C1c1cccnc1)c1cc2ccccc2o1 (stereo unspecified)	x	34*	2097*	x	50*	33*	21	15	14
NC(=O)c1cc([N+](=O)[O-])ccc1NCCN1C(=O)c2ccccc2C1=O	1985	3	1555	1393	2	7	x	x	x
CC(C)CCN1CCN(Cc2ccc(C#CCCO)cc2)CC1CCO (stereo unspecified)	1770	1	1525	1654	4	2	x	x	x
COc1cc(NC(=O)c2ccc(C(C)(C)C)cc2)c(OC)cc1NC(=O)CN1CCCCC1	1778	-3	1584	1760	-1	-5	x	x	x
N#Cc1ccc(-c2ccc3c(c2)OCO3)nc1SCC(=O)OCc1ccccc1	x	10	1976*	x	46*	40*	51*	43*	25*
SMILES	SRC1 TRFRET art	PPARg SRC2 recr	SRC2 TRFRET art	SRC3 TRFRET art	PPARg SRC-3 ag	PPARg SRC-1 ag	PPARg SRC2 ag	PPARg SRC1 ag	PPARg SRC3 conf
C=CCn1c(NS(=O)(=O)c2ccccc2)c(S(=O)(=O)c2ccc(C)cc2)c2nc3ccccc3nc21	1803	24*	1450	1561	48*	39*	4	7	10
COc1ccccc1OCC(=O)Nc1nnc(-c2ccco2)s1	x	31*	2199*	x	35*	28*	24*	21*	15
Cc1cc(N2C(=O)C(O)=C(C(=O)c3cccs3)C2c2cccc(O)c2)no1 (stereo unspecified)	x	6	1443	x	-4	-2	x	x	x
Cn1c(=O)cc(SCC(=O)NCCCN2CCN(c3ccc(F)cc3)CC2)c2ccccc21	x	95*	4545*	x	134*	97*	51*	34*	36*
O=C(NCCC1=CCCCC1)c1cc(-c2ccncc2)nc2ccccc12	1544	-4	1411	1226	-2	-5	x	x	x
Brc1cc(Br)c2nc(-c3ccc(N4CCOCC4)cc3)ccc2c1	x	22*	2276*	x	35*	25*	24*	14	16
Cc1cccc(C)c1N1CCN(S(=O)(=O)N(C)C)CC1	1817	2	1706	1631	3	1	x	x	x
CC(=O)N1CCN(CC(=O)Nc2cc(S(=O)(=O)N3CCOCC3)ccc2C)CC1	1757	2	1638	1617	0	15	x	x	x
COC(=O)c1[nH]c2ccc(Br)cc2c1NC(=O)CN1CCCc2ccccc21	x	42*	2282*	x	50*	32*	16	10	7
Cc1ccccc1OCCOc1ccccc1C=C(C#N)C#N	2244	13	2050*	2057*	12	20*	21	17	13
Cc1ccc(S(=O)(=O)NCc2ccc3c(c2)cc(C)n3C)cc1	x	6	2007*	x	2	8	x	x	x
Oc1ccc(Cl)cc1CNc1ccc(Br)cn1	x	10	1491	x	4	23*	1	9	6
CCCCn1c(=S)[nH]c2c(oc3ccc(Cl)cc32)c1=O	x	17	1792	x	18	22*	12	5	11
O=C(CNC1CCCC1)Nc1ccc(N2CCCCCC2)cc1	1797	8	1860	1650	6	20*	1	0	1
